Only some compounds are listed: those with a hit (about 19% of all), similar ones and a draw of the others.
TDP1 cell CPT = DT40-hTDP1 cell growth loss with CPT; chicken DT40 Tdp1-/-;hTDP1 cells + 20 nM CPT, ATP luminescence, 48 h; Potency, µM (titrated, usually from 46.2 µM), inactives show at the highest dose activity change, negative = growth inhibition, most hits filed as inhibitors; actives 12% (n = 420,000); note: nearly all actives have a fitted effect of over 55% in size
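Chicken DT40 Tdp1-/- cells complemented with human TDP1, 400 cells/well, exposed to compounds plus 20 nM camptothecin for at least 48 h at 37 C; viability read as ATP content by CellTiter-Glo luminescence.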
HT1080 IDH1KD tx = kills HT-1080 cells with IDH1 knockdown. HT-1080 IDH1 knockdown viability, ATP luminescence, 48 h. Potency, µM (top dose mostly 46.1 µM), inactives show at the top dose activity, negative = toxicity, usual class: cytotoxic. actives 2% (n = 360,000);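 note: 0% = DMSO wells and -100% = cell-free medium wells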
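HT-1080-IDH1KD cells (IDH1 knocked down), 750/well in RPMI with 5% FBS, treated with compound 48 h at 37 degrees C. Viability by CellTiter-Glo luminescence, normalised to DMSO and no-cell wells; concentration-response curves classed.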
KB-V1 MDR tox = KB-V1 MDR subline cytotoxicity; KB-V1 MDR cells viability, CellTiter-Glo, 72 h; Potency, µM (highest dose often 46.1 µM), usual class: cytotoxic; actives 3.4% (n = 400,000); note: nearly all actives have a fitted effect of over 60% in size
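Following 72 h at 37 degrees C with compound, KB-V1 cell viability was read by CellTiter-Glo luminescence, medium being phenol-red-free DMEM plus 10% FBS; concentration-response parameters came from normalized, curve-fitted qHTS data.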
HT1080-NT tox = kills 2HG-producing HT-1080-NT fibrosarcoma cells; HT-1080-NT fibrosarcoma viability, CellTiter-Glo ATP luminescence, 48 h; Potency, µM (top dose mostly 46.1 µM), without a hit: at the highest dose activity, negative = less viability, hits mostly cytotoxic; actives 1.6% (n = 360,000); AID 686970;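 note: NT is the 2HG producing partner of a matched IDH1 knockdown line; 0% = DMSO-treated cells and -100% = media-only wells without cells; nearly all actives have a fitted effect of over 55% in size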
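HT-1080-NT fibrosarcoma cells (2HG-overproducing), 750 cells/well in RPMI with 5% FBS, dosed after 2 h and incubated 48 h at 37C. CellTiter-Glo luminescence normalized to DMSO and no-cell wells; concentration-response curves fitted and classed.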
KB-3-1 tox = KB-3-1 parental cell cytotoxicity; KB-3-1 viability, CellTiter-Glo ATP luminescence, 72 h; Potency, µM (series often up to 46.1 µM), usual class: cytotoxic; actives 1.4% (n = 400,000); note: nearly all actives have a fitted effect of over 60% in size
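Parental KB-3-1 adenocarcinoma cells in phenol-red-free DMEM with 10% FBS were pin-treated with compounds at several concentrations, incubated 72 h at 37 °C, and viability read by CellTiter-Glo luminescence; concentration-effect curves were fitted after normalization.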
TDP1 cell noCPT = qHTS for Inhibitors of human tyrosyl-DNA phosphodiesterase 1 (TDP1): qHTS in cells in absence of CPT; Potency, µM (highest dose often 46.2 µM), for the others: at the highest dose activity change, negative = growth inhibition, actives largely listed as inhibitors; actives 15% (n = 420,000); DT40 Tdp1-/- hTDP1 cells, no CPT, ATP luminescence, 48 h; note: nearly all actives have a fitted effect of over 55% in size
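Chicken DT40 Tdp1-/- cells stably complemented with human TDP1 were seeded at 400 cells/well with DMSO in place of 20 nM camptothecin. After compound pinning, cells grew at least 48 hr at 37 °C; viability read by CellTiter-Glo luminescence.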
The depositor's hits bear a star; i = inactive; ? = inconclusive; · = not tested or not shown; ! = not confirmed by another sample; [ ] = another dose, or the depositor's remark. Calls come from the whole dose curve; as a rule, active = well fitted curve in the direction sought with a large enough effect; inconclusive = small, poorly fitted or top-dose-only effect, or another doubt; inactive = no such curve, though single readings can be large; an effect the other way counts as inactive or inconclusive. Unless noted, % is set by controls: 0 for no effect and ±100 for the full control effect; potency is the fitted concentration of half-maximal effect.

SMILES	TDP1 cell CPT	HT1080 IDH1KD tx	KB-V1 MDR tox	HT1080-NT tox	KB-3-1 tox	TDP1 cell noCPT
Cc1ccc(OCCn2cc(/C=C(\C#N)C(=O)NCC3CCCO3)c3ccccc32)cc1 (stereo not drawn)	13µM*	-10.3%	20.6µM*	-4.0%	i	10.3µM*
Cc1ccc(CNS(=O)(=O)c2cc3c(cc2C)NC(=O)CO3)cc1	?	-8.1%	i	-11.2%	i	?
CC(NC(=O)c1ccccc1F)c1nnc(SCC(=O)NC2=NCCS2)n1C (stereo not drawn)	13.2%	4.3%	i	9.1%	?	4.2%
COc1ccc2cc(CN(C(=O)Nc3ccccc3OC)C3CCCC3)c(=O)[nH]c2c1	?	?	?	-15.6%	i	?
CC1CCCCN1C(=O)CSc1nnc(-c2ccccc2O)o1 (stereo not drawn)	?	-19.5%	?	-10.3%	13µM*	?
O=C(NNC1=C(C(=O)C(F)(F)F)CCC1)c1ccc(Cl)cc1	?	7.94µM*	i	?	i	?
COc1ccc(-c2nc(C#N)c(NC(C)c3ccccc3)o2)cc1OC (stereo not drawn)	?	-20.6%	?	-11.6%	i	16.4µM*
CCN(CC)CCC(c1ccc(OC)cc1)c1c(O)cc(OC)cc1OC (stereo not drawn)	20.6µM*	-9.7%	i	-12.3%	i	?
CN(C)S(=O)(=O)Oc1cccc(C(=O)Nc2cccc(Cl)c2)c1	14.6µM*	?	?	-17.0%	i	18.4µM*
O=C(Nc1cccc(Cl)c1)Nc1nnc(CSCCOc2ccc(Cl)cc2)s1	3.26µM*	18.4µM*	i	16.4µM*	?	3.26µM*
COc1cc(OC)cc(C(=O)NC(=S)Nc2ccc3c4c(cccc24)CC3)c1	-28.5%	18.0%	i	25.9%	i	-16.7%
COC1C=CC(CNC(=O)c2cc3c(=O)n4cccc(C)c4nc3n2C)(OC)O1 (stereo not drawn)	16.4µM*	-0.3%	i	-4.3%	i	-15.0%
O=C(COC(=O)c1ccccc1)Nc1cccc(S(=O)(=O)NC2=NCCCCC2)c1	-23.1%	20.8%	i	?	i	-21.9%
Cc1ccc(/C=C/C(=O)Nc2cccc3cccnc23)o1	11.6µM*	1.9%	?	0.2%	i	11.6µM*
O=C(CCC(=O)Nc1ccc(F)cc1)N/N=C/c1ccc(O)cc1O	-0.5%	-17.9%	i	-13.4%	i	?
CCCCCCN1C[C@H](n2cc(COC(=O)c3ccccc3)nn2)[C@@H](O)C[C@@H]1c1ccccc1	?	5.1%	i	1.7%	i	23.1µM*
Cn1c(=O)c2cc(NC(=O)CCc3ccc(O)cc3)ccc2n1Cc1cccc(C(F)(F)F)c1	?	?	i	?	?	20.6µM*
CCOC(=O)N1CCN(Cc2nc3c(c(=O)n(C)c(=O)n3C)n2CCC(C)C)CC1	-29.2%	8.8%	i	-2.2%	i	?
Cc1cc(NC(=O)Cn2nc(C(=O)O)c3ccccc3c2=O)c([N+](=O)[O-])cc1C	-9.1%	14.9%	i	12.0%	i	1.8%
CCOC(=O)c1ccc(NC(=O)C2(c3ccc(OC)cc3)CCCC2)cc1	-27.9%	-0.6%	?	-13.9%	i	?
Cc1cnc(CNc2nc(-c3cccc(NS(C)(=O)=O)c3)nc3ccccc23)cn1	-0.7%	·	·	·	·	-7.7%
CCCNC(=O)C1CCN(Cc2cc3ccccc3n2Cc2ccccc2)CC1	?	·	i	·	i	18.4µM*
COc1ccc(S(=O)(=O)Nc2ccc(F)cc2F)cc1C(=O)N1CCOCC1	1.3%	14.3%	i	2.1%	?	-0.9%
O=C1c2cccc(NCCNCCO)c2C(=O)c2cccc(NCCNCCO)c21	0.366µM*	8.2µM*	i	?	?	0.731µM*
CC(NC(=O)NC1CCCCC1)C(c1cccs1)N1CCN(Cc2ccccc2)CC1 (stereo not drawn)	?	1.6%	i	5.3%	i	?
SMILES	TDP1 cell CPT	HT1080 IDH1KD tx	KB-V1 MDR tox	HT1080-NT tox	KB-3-1 tox	TDP1 cell noCPT
O=C(c1c(F)cccc1F)N(Cc1ccccc1)Cc1ccccc1	11.6µM*	-0.8%	i	-10.0%	i	11.6µM*
COc1ccccc1CCNC(=O)c1ccc2c(c1)c(C)c(C)n2Cc1ccc(Cl)cc1	23.1µM*	·	i	·	i	20.6µM*
COC(=O)C1=C(C(=O)OC)[C@@H]2Nc3ccccc3[C@@]23C[C@@H](C(=O)OC)N(C(=O)C2CCC2)C3=N1	-6.0%	9.0%	?	9.4%	i	-11.8%
O=C(OCC(=O)N1CCC(c2ccccc2)=N1)c1ccc(Cl)s1	-0.4%	3.7%	?	10.2%	i	-15.2%
O=C(/C=C(\c1ccc(Cl)cc1)n1cncn1)c1ccc(Cl)cc1	?	-11.4%	i	-0.5%	i	16.4µM*
O=C(Nc1cccc(-c2cnc3ccccc3n2)c1)c1ccco1	?	-10.5%	?	1.4%	i	16.4µM*
CCN(c1ccccc1)S(=O)(=O)c1ccc(Oc2ccc(C(C)=O)cc2OC)nc1	?	-9.6%	?	-1.1%	i	16.4µM*
CC(C)c1ccc(NC(=O)C2CCN(C(=O)c3ccc(F)cc3)CC2)cc1	?	·	?	·	i	8.2µM*
Cc1oc2ncn(C)c(=O)c2c1C(=O)NCc1ccc(Cl)cc1	-22.7%	·	i	·	i	?
O=C(Nc1ccccc1[N+](=O)[O-])OCC=Cc1ccccc1	1.0%	17.6%	i	-0.8%	i	?
COC1=C(Nc2ccc(O)cc2)C(=O)c2ccccc2C1=O	4.11µM*	23.1µM*	?	10.3µM*	?	?
CC(CNCCCn1ccc(NC(=O)OCc2ccccc2)nc1=O)c1ccccc1 (stereo not drawn)	23.1µM*	-18.1%	i	-7.2%	i	?
COc1ccc(C)cc1-n1nnc(S(=O)(=O)c2ccc(C)cc2)c1C	?	·	i	·	i	?
Cc1cc(NC(=O)CSc2nc3ccccc3c(=O)n2C2CCCC2)no1	1.03µM*	1.84µM*	1.3µM*	?	?	0.92µM*
CCCCc1c(-c2ccccc2OC)ncn1CCc1ccc(OC)cc1	18.4µM*	?	9.2µM*	16.4µM*	?	23.1µM*
COc1cc(Cl)c(NS(=O)(=O)c2ccc(-c3coc(C)n3)cc2)c(OC)c1	3.66µM*	·	i	·	?	4.11µM*
OC(c1ccccc1)C1CN(Cc2ccccc2)CCC1(O)c1ccccc1 (stereo not drawn)	?	-7.6%	23.1µM*	-6.6%	i	?
O=C(NCc1ccco1)C1CC(c2cc(C(F)(F)F)cc(C(F)(F)F)c2)=NO1 (stereo not drawn)	2.59µM*	2.59µM*	10.3µM*	5.8µM*	4.11µM*	2.31µM*

Screening data deposited in PubChem BioAssay by National Center for Advancing Translational Sciences (NCATS).
